Assay outcomes: PubChem, several laboratories
CYP2C19 activ – human CYP2C19 activators, primary screen, biochemical, luminescence; Cytochrome P450 2C19 (Homo sapiens), P33261; recombinant CYP2C19, luciferin-H EGE luminescence; hits give high values; 0 = fully inhibited enzyme, 1 = untreated enzyme; activation factor at 5 µM; 96,000 tested, under 10 active; AID 1025, 2008;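 active means activation factor of at least 2 at 5 µM in the primary screen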;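 further: 0 = wells with 2.5 mM tranylcypromine and 1 = vehicle-only wells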
Target sequence (P33261 whole entry, looked up): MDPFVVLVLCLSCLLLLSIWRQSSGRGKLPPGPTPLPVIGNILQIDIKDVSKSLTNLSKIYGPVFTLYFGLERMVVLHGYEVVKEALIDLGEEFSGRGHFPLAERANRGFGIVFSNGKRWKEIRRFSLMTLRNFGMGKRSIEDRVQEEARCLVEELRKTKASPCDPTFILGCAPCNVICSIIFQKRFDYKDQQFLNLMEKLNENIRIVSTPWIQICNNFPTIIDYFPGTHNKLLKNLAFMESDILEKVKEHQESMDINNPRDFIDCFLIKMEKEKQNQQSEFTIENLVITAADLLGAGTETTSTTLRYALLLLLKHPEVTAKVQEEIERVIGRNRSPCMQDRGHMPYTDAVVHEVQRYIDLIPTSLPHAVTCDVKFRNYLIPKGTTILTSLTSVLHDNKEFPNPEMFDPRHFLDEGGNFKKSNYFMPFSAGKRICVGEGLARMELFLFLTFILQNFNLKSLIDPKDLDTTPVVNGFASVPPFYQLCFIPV
CYP2C9 activ – human CYP2C9 activators, primary screen, biochemical, luminescence; Cytochrome P450 2C9 (Homo sapiens), P11712; recombinant CYP2C9, luciferin-H conversion; hits give high values; factor 1 = untreated enzyme, 0 = blocked; AID 1024, 2008; 96,000 compounds, 1.4% hits; activation factor at 5 µM;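 active means activation factor of 2 or more for CYP2C9 at a 5 µM dose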;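 further: 0 = sulfaphenazole-blocked wells and 1 = vehicle-only wells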
CYP2C9 inhib – blockers of cytochrome P450 2C9 activity – biochemical, luminescence, ADME assay, primary screen; P11712; CYP2C9 Supersomes, luciferin-H conversion; inhibition, % at 5 µM; 96,000 compounds, 20% hits; AID 777, 2007;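 active means blocking of liver enzyme CYP2C9 beyond about 50% at 5 µM, limit read from the data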
CYP2C19 inhib – blockers of cytochrome P450 2C19 activity – biochemical, luminescence, ADME assay, primary screen. P33261. CYP2C19 Supersomes, luciferin-H EGE luminescence, 30 min. inhibition, % at 5 µM. 96,000 compounds, 21% hits;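 active means CYP2C19 inhibition above a set limit at 5 µM in the primary screen, cut at about 50% in these data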;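 further: plate controls were negative control wells for no effect and 2.5 mM tranylcypromine positive control for full effect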
E-sel TNF inh – E-selectin induction blockers in HUVEC – imaging, immunofluorescence, high content, primary screen | inhibition, % at 2 µM | HUVEC TNFa-induced E-selectin immunofluorescence | 120,000 compounds, 0.71% hits;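 active means inhibition above the batch mean plus 3 SD, and confirmed as a hit on visual image review, cut at about 43% in these data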;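 further: 0% = TNF-stimulated DMSO wells and 100% = unstimulated control wells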
F-actin modifier – modifiers of F-actin cytoskeleton organization, primary screen, imaging, HUVEC, phalloidin staining, high-content imaging; HUVEC TNFa F-actin phalloidin imaging; inhibition, % at 2 µM; 91,000 compounds, 0.18% hits; AID 836, 2007;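 active means inhibition above the batch mean plus 3 SD and confirmed as a hit by visual image inspection, cut at about 30% in these data, passing the limit was not always enough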
Starred values were filed as active, the others as inactive. Rows were chosen to be rich in hits. Some 22% of all compounds tested hit in one or more screens of this group.

`Cc1ccc(CNC(=O)c2cc(COc3c(F)cccc3F)on2)s1` gave E-sel TNF inh -24.
Screening CCOC(=O)c1c(NC(=O)CSc2nnc(-c3ccncc3)n2Cc2ccco2)sc(C(C)=O)c1C returned E-sel TNF inh -8 and F-actin modifier -6.
For CCOC(=O)CSc1nc2c(sc3ccccc32)c(=O)n1CCCN1CCOCC1 the results were CYP2C19 activ 0.7, CYP2C9 activ 0.4, CYP2C9 inhib 55*, CYP2C19 inhib 25, E-sel TNF inh 3 and F-actin modifier -16.
Screening Cc1ccc(C(=O)Nc2cccc(N(C)S(C)(=O)=O)c2)cc1S(=O)(=O)Nc1ccccc1 returned CYP2C19 activ 0.5, CYP2C9 activ 0.3, CYP2C9 inhib 72*, CYP2C19 inhib 46, E-sel TNF inh -68 and F-actin modifier -14.
For O=C1c2ccccc2S(=O)(=O)N1CC(O)Cn1ccc2ccccc21 (stereo not given) the results were CYP2C19 activ 0, CYP2C9 activ 0.3, CYP2C9 inhib 71*, CYP2C19 inhib 97*, E-sel TNF inh 10 and F-actin modifier -6.
`Cc1ccc(C(=O)Nc2nc3ccccc3s2)s1` gave CYP2C19 activ 0.6, CYP2C9 activ 0.4, CYP2C9 inhib 61*, CYP2C19 inhib 38 and E-sel TNF inh -46.
CC(=O)c1ccc(NC(=O)C2CCCN2S(=O)(=O)c2cccc3cccnc23)cc1 (stereo not given) was read as CYP2C19 activ 0.6, CYP2C9 activ 0.9, CYP2C9 inhib 14, CYP2C19 inhib 41, E-sel TNF inh 2 and F-actin modifier 8.
Screening CC1CC(C)CN(C(=O)c2ccc3c(c2NCCO)C(=O)c2ccccc2C3=O)C1 (stereo not given) returned CYP2C19 activ 0.1, CYP2C9 activ 0.1, CYP2C9 inhib 95*, CYP2C19 inhib 94* and E-sel TNF inh 9.
For CCc1nc2cc(CC(=O)O)ccc2o1 the results were CYP2C19 activ 1, CYP2C9 activ 0.8, CYP2C9 inhib 20, CYP2C19 inhib -3, E-sel TNF inh 8 and F-actin modifier 2.
CCCN(CCC)CC(O)Cn1c2ccccc2c2ccccc21 (stereo not given) was read as E-sel TNF inh -7.
Screening COc1ccc(-c2nn(-c3ccccc3)cc2C(=O)Nc2nccs2)cc1 returned CYP2C19 activ 0.7, CYP2C9 activ 0.5, CYP2C9 inhib 52*, CYP2C19 inhib 30 and F-actin modifier -10.
Screening CCOc1cc(C(=O)N2CCN(C/C=C/c3ccccc3)CC2)cc(OCC)c1OCC returned CYP2C19 activ 0.5, CYP2C9 activ 0.6, CYP2C9 inhib 42, CYP2C19 inhib 48, E-sel TNF inh -2 and F-actin modifier 13.
Screening CCOC(=O)c1sc(C)c2c1NC(C)(c1ccccc1)NC2=O (stereo not given) returned CYP2C19 activ 0.8, CYP2C9 activ 0.3, CYP2C9 inhib 68*, CYP2C19 inhib 18, E-sel TNF inh 6 and F-actin modifier -6.
`C/C(Cn1nc([N+](=O)[O-])cc1C)=N\NC(=O)COc1c(Cl)cc(Cl)cc1Cl` gave E-sel TNF inh -1.
`O=C(COc1ccc(-c2nnco2)cc1)N1CCN(S(=O)(=O)c2ccccc2)CC1` gave CYP2C19 activ 0.2, CYP2C9 activ 0.3, CYP2C9 inhib 67*, CYP2C19 inhib 84* and F-actin modifier -6.
For CNC(=S)N1N=C(c2ccc(C)cc2)CC1c1ccc(OC)cc1 (stereo not given) the results were CYP2C19 activ 0.2, CYP2C9 activ 0.1, CYP2C9 inhib 93*, CYP2C19 inhib 77*, E-sel TNF inh 3 and F-actin modifier 5.
COc1ccccc1NC(=S)N(CCc1c(C)[nH]c2ccccc12)Cc1cccs1 was read as CYP2C19 activ 0.4, CYP2C9 activ 0.6, CYP2C9 inhib 36, CYP2C19 inhib 58* and F-actin modifier -7.
Cc1cc(N2CCN(C)CC2)nc2ccc(NC(=O)CCC(=O)NCCC3=CCCCC3)cc12 was read as E-sel TNF inh -14 and F-actin modifier -24.
CC(=O)n1nc(-c2ccccc2)nc1NCc1ccc(F)cc1 was read as CYP2C19 activ 0.8, CYP2C9 activ 0.8, CYP2C9 inhib 22, CYP2C19 inhib 16, E-sel TNF inh -20 and F-actin modifier 11.
`O=C(N1CCN(Cc2ccccc2)CC1)C12CC3CC(CC(C3)C1)C2` gave CYP2C19 activ 0, CYP2C9 activ 0.3, CYP2C9 inhib 72*, CYP2C19 inhib 99*, E-sel TNF inh -32 and F-actin modifier -6.
Screening O=[N+]([O-])c1cc(C(F)(F)F)cc([N+](=O)[O-])c1NN=C1CCCCC1 returned E-sel TNF inh -7.
For Cc1ccc(S(=O)(=O)NCC(=O)N(CC(=O)NCc2ccco2)Cc2ccc3c(c2)OCO3)cc1 the results were CYP2C19 activ 0.7, CYP2C9 activ 0.7, CYP2C9 inhib 28, CYP2C19 inhib 31, E-sel TNF inh 15 and F-actin modifier 3.
CC(C)CCNC(=O)Cn1cc2c(n1)CCCCC2 was read as CYP2C19 activ 0.9, CYP2C9 activ 0.5, CYP2C9 inhib 49, CYP2C19 inhib 6 and E-sel TNF inh -8.
`CCn1c(=O)cc(SCC(=O)NCc2ccc(C)o2)c2ccccc21` gave CYP2C19 activ 0.7, CYP2C9 activ 2*, CYP2C9 inhib -100, CYP2C19 inhib 32 and F-actin modifier -8.
CSCc1c(C(=O)NC2CCCc3ccccc32)oc2ccccc12 (stereo not given) was read as CYP2C19 activ 1.2, CYP2C9 activ 0.4, CYP2C9 inhib 55*, CYP2C19 inhib -15, E-sel TNF inh -20 and F-actin modifier -14.
For CCCn1nnc(NC(=O)COc2ccc(C3CCCCC3)cc2)n1 the results were CYP2C19 activ 0.4, CYP2C9 activ 0.1, CYP2C9 inhib 89*, CYP2C19 inhib 62*, E-sel TNF inh -12 and F-actin modifier -8.
Screening CCN(CC)S(=O)(=O)c1cccc(C(=O)OCC(=O)N2CC(=O)Nc3ccccc32)c1 returned CYP2C19 activ 0.7, CYP2C9 activ 0.3, CYP2C9 inhib 66*, CYP2C19 inhib 34, E-sel TNF inh 9 and F-actin modifier -19.
`O=C(Nc1cccc2[nH]ncc12)c1ccc(F)cc1` gave CYP2C19 activ 0.9, CYP2C9 activ 0.9, CYP2C9 inhib 9, CYP2C19 inhib 8, E-sel TNF inh 34 and F-actin modifier 0.
Screening CC1(C)CC(=O)C(C(=O)C2CCN(S(=O)(=O)c3ccccc3)CC2)C(=O)C1 returned E-sel TNF inh -14.
